High-throughput results: PubChem BioAssay, several laboratories
14-3-3 Bad inh: disrupts binding of bovine 14-3-3 zeta to phospho-Bad peptide; inhibition, % at 21.7 µM; TR-FRET 14-3-3zeta/Dy647-pBad peptide displacement, 1 h; actives 0.71% (n = 220,000); P63103;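 active = inhibition above about 70%, limit read from the data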;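 note: 0% = full 14-3-3 plus peptide FRET controls and 100% = background without 14-3-3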
Target sequence (P63103 whole entry, looked up): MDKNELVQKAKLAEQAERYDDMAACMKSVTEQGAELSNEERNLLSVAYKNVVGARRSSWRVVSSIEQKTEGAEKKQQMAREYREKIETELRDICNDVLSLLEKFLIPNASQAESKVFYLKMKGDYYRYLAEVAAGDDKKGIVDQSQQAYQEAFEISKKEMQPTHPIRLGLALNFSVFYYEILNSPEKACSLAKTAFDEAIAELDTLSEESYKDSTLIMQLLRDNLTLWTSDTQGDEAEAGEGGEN
MsrA inhibitor: bovine MsrA inhibition; inhibition, % at 15.5 µM; actives 0.75% (n = 360,000); purified bovine MsrA, absorbance read-out; in the data active = inhibition above about 4.5%;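 note: 0% = vehicle wells with enzyme and 100% = reference inhibitor wells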
bovine MsrA act: activators of bovine methionine sulfoxide reductase A; purified bovine MsrA, absorbance read-out; activation, % at 10.6 µM; actives 0.3% (n = 360,000); in the data active = activation above about 7.5%;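 note: 0% = vehicle and 100% = reference activator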
pCIP destab: compounds decreasing mouse p/CIP protein stability; Q05BA5; decrease of EGFP signal, % at 10 µM; F442A p/CIP-EGFP cells, EGFP fluorescence, 16 h; actives 0.01% (n = 290,000); AID 1984;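 active = EGFP signal decrease of at least 30% at 10 µM or well 3 SD below plate mean, unless failing retest; inactive = the rest, including hits failing retest or dose response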
Numbers without * were called inactive; . = no result given; [ ] = another dose, or the depositor's remark. An excerpt weighted towards active compounds, which were near 1.4% of everything screened.

SMILES	14-3-3 Bad inh	MsrA inhibitor	bovine MsrA act	pCIP destab
CCCN1CCCCC(NC(=O)c2ccc(C)cc2C)C1=O (stereo not drawn)	.	1	.	.
COC(=O)[C@]12C[C@H](CC(=O)NCC3CCCCC3)C(=O)N(Cc3ccccc3)C1=C[C@H](C(C)C)O[C@@H]2C1CC1	.	0	.	.
CC(C)CNc1cccc2c1S(=O)(=O)N[C@@H](CC(C)C)CO2	.	0	.	.
CCc1ccc(OCc2nnc(SCCN3CCOCC3)n2C)cc1	85*	2	-2	2
CCCCCCCCCCCCCCCC[n+]1cccc2ccccc21	97*[fluorescence artefact?]	-1	-10	-2
O=C(Oc1ccc2c(-c3ccccc3)cc(=O)oc2c1)C1CCCCC1	10	19*	-5	0
CCn1cc(/C=C(\NC(=O)c2ccc(OC)c(OC)c2)C(=O)NCCN2CCOCC2)c2ccccc21	.	3	-8	0
CCOC(=O)C(CNc1ccc(O)cc1)NC(=O)c1ccccc1 (stereo not drawn)	.	0	.	.
S=C(Nc1cccnc1)Nc1cccc2cnccc12	-1	-1	-2	52*
COc1ccc(C(=O)c2c(C(F)(F)F)oc3c2C(=O)c2ccccc2C3=O)cc1OC	-16	47*	1	-17
COC(=O)N/N=C/c1c[nH]c2ccccc12	-13	1	-1	-1
COc1cccc(C(C(=O)NCc2ccccc2)N2CCN(c3ccccc3F)CC2)c1OC (stereo not drawn)	.	0	.	.
CCn1c2ccccc2c2cc(NC(=O)c3ccco3)ccc21	91*	0	-2	-8
Cc1[nH]nc2c1C(c1ccc(F)cc1)N(c1ccccc1)C2=O (stereo not drawn)	.	-1	.	.
S=C(Nc1ccc(Cl)cc1)Nc1cccc2cnccc12	-1	0	-3	-1
COc1cc(Cl)cc(NC(=O)CCN2CCN(C)CC2)c1	77*	0	-1	4
Cc1ccc2c(c1)CCCO[C@]21O[C@H](CCO)C[C@H](O)[C@H]1O	.	0	-2	.
CCOC(=O)c1c(C)n(OCc2ccccc2)c2ccc3nonc3c12	-1	-1	0	5
Cc1nc(N)ncc1CCC1OCCO1	.	-1	2	.
O=C(CCc1ccc(S(=O)(=O)N2CCOCC2)cc1)OCC(=O)c1ccccc1	.	1	0	.
O=C(N/N=C/c1ccc([N+](=O)[O-])o1)c1cc2c(ccc3ccccc32)o1	93*	1	-1	-5
Clc1ccc(OCCCn2cncn2)cc1Cl	86*	2	-4	-15
O=C(c1cnccn1)N1CCc2ccccc2C1	93*	1	-2	10
Cc1ccc(Nc2nc(-c3ccc(S(=O)(=O)N4CCCC4)cc3)cs2)cc1C	86*	.	-4	1
CCCCc1c(-c2ccccc2OC)ncn1Cc1ccc(Br)cc1	.	1	.	.
SMILES	14-3-3 Bad inh	MsrA inhibitor	bovine MsrA act	pCIP destab
COc1ccc(OC)c(Nc2ncnc3sc(-c4ccccc4)cc23)c1	80*[fluorescence artefact?]	2	-6	-8
COc1ccccc1-c1cc(C(F)(F)F)n2ncc(S(=O)(=O)c3ccccc3)c2n1	4	9.4*	-11	-4
CCc1c(-c2ccccc2F)ncn1CCc1ccccc1OC	.	0	.	.
CC(=O)N(CN1C(=O)CCC1=O)c1ccc(Cl)c(Cl)c1	82*	1	-8	0
COc1ccccc1OC1=NS(=O)(=O)c2ccccc21	85*	2	-9	-6
CC1=CC(C)(C)Nc2ccc(C)cc21	81*	-1	4	-30
O=C(CN1CCOCC1)Nc1ccc([N+](=O)[O-])cc1Br	-2	1	-2	-4
Cc1cc(=O)[nH]c(N/N=C/c2ccc(O)c(O)c2)n1	.	4	-6	-2
O=C(O)CCC(=O)N1N=C(c2ccccc2)CC1c1ccc2c(c1)OCO2 (stereo not drawn)	.	0	-8	-3
CC(=O)Nc1ccc(/C=C/C(=O)c2ccc3c(c2)OCCO3)cc1	.	4	-4	11
Cc1c(NC(=O)CN2CC(C)OC(C)C2)c(=O)n(-c2ccccc2)n1C (stereo not drawn)	86*	-1	-1	-1
Clc1cc(Cl)cc(CN2CCN(c3ncc(Cc4ccccc4)cn3)CC2)c1	.	1	.	.
O=C(c1ccco1)N1CCN(C(c2ccc(F)cc2)c2nnnn2Cc2cccs2)CC1 (stereo not drawn)	90*	0	-2	-2
COc1ccc(NS(=O)(=O)c2cccc(C(=O)NN=Cc3ccc(OC)cc3OC)c2)cc1	.	2	0	.
COc1ccc(-c2ccc(/C=C3/C(=N)N4C=CSC4=NC3=O)o2)c([N+](=O)[O-])c1	73*[fluorescence artefact?]	0	5	4
Oc1oc(-c2ccccc2Br)nc1C=Nc1ccc(Br)cn1	76*	-1	0	-10
Cc1ccc(Cl)cc1Nc1nc(-c2sc(NC(=O)c3cccc(Cl)c3)nc2C)cs1	89*	.	.	-6
O=C(CSc1nnc(COc2ccc3c(c2)CCCC3)o1)Nc1ccc(F)cc1	87*	1	-1	4
Cc1cc(C)nc(SCc2ccc(C(=O)NNC(=O)Nc3cccc(Cl)c3)cc2)n1	94*	0	-7	-22
CCCn1c(SC(C)C(=O)O)nc2ccccc21 (stereo not drawn)	83*	.	-2	2
O=C1C=CC(=O)N1c1ccc(OC(F)F)cc1	11	47*	-17	-3
CN(C)c1ccc(-c2n(C)c3ccccc3[n+]2C)cc1	-3	4.6*	-11	-37
CC(C)C(=O)Nc1ccc(NC(=O)c2cccc(F)c2)cn1	76*	1	-1	2
O=C(Nc1ccc(C2=NCCN2)cc1)c1ccc(C(=O)Nc2ccc(C3=NCCN3)cc2)c([N+](=O)[O-])c1	79*	0	1	-1
COc1ccc(CN2CCN(c3ccccn3)CC2)cc1OCc1ccccc1	70*	-1	-3	-14
SMILES	14-3-3 Bad inh	MsrA inhibitor	bovine MsrA act	pCIP destab
Cc1ccccc1CC1S/C(=N/N=C/c2ccco2)NC1=O (stereo not drawn)	2	3	.	0
O=S(=O)(c1ccc(F)cc1)N1CCCc2nc(-c3ccc(F)cc3)ccc21	.	0	.	.
Cc1snc(S(=O)(=O)/C(C#N)=N/Nc2ccc(C(F)(F)F)cc2)c1C#N	69	4.6*	1	5
Cc1cc(C)c(S(=O)(=O)/N=C2/C=C(SCC(=O)O)C(=O)c3ccccc32)cc1C	70*	.	9.4*	12
CCc1ccc(CN2CCCC(C(=O)Nc3ccccc3-c3ccc(OC)cc3)C2)o1 (stereo not drawn)	.	1	2	-15
COCCNC(=S)N/N=C/c1ccc2c(c1)OCCO2	-27	4	-2	-6
CCN(CCCNC(=O)c1ccc(N2CCCC2=O)cc1)c1cccc(C)c1	80*	0	-2	1
Cc1cc(NCc2ccccn2)ccc1Br	79*	0	-11	-4
COc1ccc(C2CC(=O)C(c3ccc(C#N)cc3)=CN2Cc2ccccc2)cc1 (stereo not drawn)	.	3	.	.
